35 molecules from PubChem BioAssay (NCI) can be followed below.

Where “and” joins values, the source holds several entries; their conditions need not be identical. Equal entries are not always repeated. The panel holds about 83,000 compounds, 20% with a hit somewhere; the sample as a whole holds those more often.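 How to read the values: 0–100, growth inhibition (40 = 60% inhibited); 0, no net growth; -100 to 0, cell death (-40 = 40% of starting cells died; -100 = all dead).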 A number with no mark means an inactive call. Calls of active or inactive are those of the source. Rule for the calls: active = growth percent below 10; inactive = the rest.

The test system of the experiment is HL-60(TB) leukemia. Nature of the experiment: NCI-60 one-dose screen, 48 h (100 = growth as untreated, 0 = no growth, -100 = all killed). The note with it: 10 µM unless noted.
For the molecule `Nc1nc2ccc(-c3nc4ccc5[nH]ncc5c4c4c3CCCC4)cc2s1`, the growth is 94.7%. In the case of `COc1ccc(CN2c3ccccc3Sc3ccccc32)cc1F` it was -7.46% (active). With `COc1ccc(-c2cn[nH]c2-c2cc(OC)c(OC)c(OC)c2)cc1N` the figure was -17.8% (active) and -10.7% (active); with `COc1cccc(C2=NN(C(C)=O)C(c3cc(OC)c(OC)c(OC)c3)C2)c1` (stereo not given), -17.8% (active); with `COc1cc(/C=C/C(=O)c2c(C)nc3ccccc3c2/C=C/c2ccccc2)cc(OC)c1OC`, -6.84% (active). With `c1ccc2c(N3CCCCC3)ncnc2c1` the figure was 51.5%; with `CCCCCCCCCCCCNC(=O)[C@H]1CSC(c2ccsc2)N1` (stereo not given in full), -12.6% (active). As to `C=C1C(=O)O[C@H]2[C@H]1CC/C(COC(=O)CCSCCC(=O)OC/C1=C/CC[C@@]3(C)O[C@H]3[C@H]3OC(=O)C(=C)[C@@H]3CC1)=C\CC[C@@]1(C)O[C@@H]21`, the growth was -58.2% (active). As to `CC[C@@H](C(=O)[C@H](C)[C@H](O)[C@@H](C)[C@H]1O[C@H]([C@@H](CC)C(=O)O)CC[C@H]1C)C1O[C@]2(C=C[C@@H](O)[C@]3(CC[C@@](C)([C@H]4CC[C@](O)(CC)[C@H](C)O4)O3)O2)[C@H](C)C[C@@H]1C` (stereo not given in full), the growth is -36.8% (active). With `COc1cc(/C=C2/Oc3cc4occc4c(OC)c3C2=O)ccc1OCC(=O)Nc1ccncc1` the figure was 106%. Take `COc1cc(Cl)cc(-c2nn(C(=O)NCCN3CCOCC3)cc2-c2ccncc2)c1`: the growth is 55.7%. Take `CCN1C(=O)N(CC)C2C1NN=c1s/c(=C\c3cccc([N+](=O)[O-])c3)c(=O)n12` (stereo not given): the growth is -37.1% (active). With `Cn1cc(-c2csc(-c3c[nH]c4ccc(Br)cc34)n2)c2ccnc(Cl)c21` the figure was 66.8%; with `Cc1ccc(Sc2oc(-c3ccc(C)cc3)nc2[P+](c2ccccc2)(c2ccccc2)c2ccccc2)cc1`, -45% (active). In the case of `CNC(C)[C@H]1CCC2C3CCC4C[C@@H](N(C)C(=O)c5ccccc5)CC[C@]4(C)C3CC[C@@]21C` (stereo not given in full) it was 14.9%; in that of `COc1ccc2cc3[n+](cc2c1OC)CCc1cc2c(cc1-3)OCO2`, 75.4% and 70.1%; in that of `O=C(NCc1cn(Cc2cccc(Oc3ccccc3)c2)nn1)c1cccnc1Nc1ccccc1`, 32%. With `COc1cccc(-c2nn(-c3ccccc3)cc2-c2ccnc(NCCCNC(=O)Nc3ccc(Cl)c(Cl)c3)c2)c1` the figure was 16.8%.

In the case of `Cc1c(O)ccc(SC#N)c1C`, the growth is 101%. With `CC[C@H](Nc1ncnc2nc[nH]c12)c1nc2cccc(NCc3ccc(C(=O)NO)o3)c2c(=O)n1-c1ccccc1`, the growth is 81.4%. In the case of `NC(=O)CSc1oc(-c2ccccc2)nc1S(=O)(=O)c1ccc(Br)cc1` it was 82.1%; in that of `Cn1ccnc1C(=O)C(=O)Nc1ccc(CC(=O)Nc2ccccc2)cc1`, 107%. With `COc1cc(CNC(=O)/C=C/C=C/c2ccc3c(c2)OCO3)ccc1OCc1cn(-c2ccc(Cl)c(Cl)c2)nn1` the figure was 85.4%; with `N#CSCC(=O)c1ccc(Cl)cc1`, 73.4%; with `Cn1c(I)c(C#C[Si](C)(C)C)c(=O)n(C(=O)c2ccccc2)c1=O`, -59% (active). In the case of `O=C(/C=C/c1ccc(Cl)cc1)c1ccc(Br)cc1` it was 81.4%; in that of `COc1ccc2cc(C(=O)c3coc4ccc(O)cc34)ccc2c1`, 73.2%; in that of `O=C(Nc1ccc(Br)cc1F)c1cc(F)ccc1O`, -19.7% (active). On to `O=C(O)C1CSCN1` (stereo not given), for which the growth was 80.4% and 83.9%.

As for `COc1ccc(OC)c(NC(=O)c2cc(S(=O)(=O)N3CCc4ccccc43)ccc2OC)c1`, the growth is 107%. With `O=C(Nc1ccc(-n2ccc3c(NC(=O)c4ccccc4)nccc32)cc1)Nc1cccc(C(F)(F)F)c1` the figure was 63.8%; with `CN(O)c1nc(N(C)O)nc(N2CCOCC2)n1`, 21.5%; with `COC(=O)/C=C/c1cc(OC)c2c(c1)[C@@H](C(=O)OC)[C@H](c1ccc(OC)c(OC)c1)O2`, -13.3% (active).

`CN(C)c1ccc(/C=C/C(=O)c2ccc(-n3cc(CN4CCN(c5cc6c(cc5F)c(=O)c(C(=O)O)cn6C5CC5)CC4)nn3)cc2)cc1`: the growth was 84.6%. Consider `C=C(CN1CCc2c([nH]c3ccccc23)C1)c1ccc(C(=O)Nc2ccon2)cc1`, for which the growth is 99%.
